The list is not random: actives were taken first. Their share in the collection is about 2.5%.
MEKK2wt PB1 HTS = raises or lowers MEK5 binding to wildtype human MEKK2 PB1 domain | Q9Y2U5 | bead flow cytometry, Alexa488-MEK5 binding to MEKK2 WT; actives lie on both sides | binding response (% of control), % at 10 µM | 1.1% of 290,000 active; in the data active = binding response below about 67% or above about 130%
MEKK2 mut-MEK5 = signal of MEK5 binding to mutant human MEKK2 PB1 domain; bead flow cytometry, Alexa488-MEK5 binding to MEKK2 mutant; percent response, % at 10 µM; 0.35% of 290,000 active; AID 1530; in the data active = percent response above about 24%, passing the limit was not always enough
UBC13 inh = human UBC13 polyubiquitination inhibition. P61088. UBC13 polyubiquitin chain formation, TR-FRET. inhibition, % at 20 µM. 0.47% of 330,000 active; in the data active = inhibition above about 45%, passing the limit was not always enough
MEKK3 PB1 HTS = MEKK3-MEK5 PB1 interaction, increase or decrease; 1.4% of 290,000 active; Q99759; AID 1529; bead-based flow cytometry, Alexa488-MEK5 binding to MEKK3; actives lie on both sides; 0 = blocked by unlabeled MEK5, 100 = vehicle; binding response (% of control), % at 10 µM;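 active = binding response more than 3 SD above or below the average of its plate-row segment, actives on both sides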;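 note: Alexa488 bead fluorescence after subtracting the streptavidin-only scavenger bead signal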
Target sequence (Q99759 whole entry, looked up): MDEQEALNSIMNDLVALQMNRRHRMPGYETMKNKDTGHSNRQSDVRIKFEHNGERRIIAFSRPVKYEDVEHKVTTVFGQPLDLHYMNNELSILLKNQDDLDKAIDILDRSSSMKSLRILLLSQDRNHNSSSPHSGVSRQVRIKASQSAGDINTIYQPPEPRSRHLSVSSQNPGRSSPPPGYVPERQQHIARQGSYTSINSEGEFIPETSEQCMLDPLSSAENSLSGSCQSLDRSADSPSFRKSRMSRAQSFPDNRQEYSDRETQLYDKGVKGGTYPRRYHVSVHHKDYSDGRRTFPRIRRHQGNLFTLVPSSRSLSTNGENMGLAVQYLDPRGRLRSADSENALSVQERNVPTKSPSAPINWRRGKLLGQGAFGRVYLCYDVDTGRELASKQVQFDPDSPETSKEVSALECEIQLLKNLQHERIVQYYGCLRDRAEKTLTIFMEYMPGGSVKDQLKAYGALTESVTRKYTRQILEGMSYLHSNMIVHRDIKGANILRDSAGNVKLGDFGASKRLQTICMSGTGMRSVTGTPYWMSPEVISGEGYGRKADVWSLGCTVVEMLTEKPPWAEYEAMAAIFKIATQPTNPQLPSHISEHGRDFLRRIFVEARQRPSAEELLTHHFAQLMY
Rce1 inh = yeast Ras-converting enzyme inhibition; AID 2563; yeast membranes, quenched prenylated peptide cleavage fluorescence; 0.27% of 290,000 active; calls only; Q03530;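 active = fall in fluorescence gain of 50% or more versus controls, with final raw signal at or below 3038400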
MEKK2wt confirm = raises or lowers MEK5 binding to wildtype human MEKK2, retest; shares compounds with MEKK3 PB1 HTS; bead flow cytometry, Alexa488-MEK5 binding to MEKK2 WT; actives lie on both sides; binding response (% of control), % at 10 µM; 2.4% of 5,900 active; in the data active = binding response below about 16% or above about 210%; inactive = in between
MEKK2mut-MEK5 = signal of MEK5 binding to mutant human MEKK2, retest; shares compounds with MEKK3 PB1 HTS; bead flow cytometry, Alexa488-MEK5 binding to MEKK2 mutant; percent response, % at 10 µM; 2% of 5,900 active; AID 1893; in the data active = percent response mostly above about 71%, no sharp cut-off; inactive = mostly below about 38%;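 note: higher means compound restores mutant binding toward wildtype level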
MEKK3 confirm = MEKK3-MEK5 PB1 inhibition, single concentration confirmation; shares compounds with MEKK3 PB1 HTS; bead flow cytometry, Alexa488-MEK5 binding to MEKK3; hits give low values; binding response (% of control), % at 10 µM; 1.8% of 5,900 active; AID 1894;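 active = binding response below 72% of control, or above a set upper limit, though filed actives all read lower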;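 note: lower values mean stronger disruption of MEK5 binding to MEKK3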
Of the large screens only hits and unclear results are named; the others gave an inactive call (follow-up assays come after a bar, where shown); [ ] = another dose, or the depositor's remark.

COc1ccc2oc(C(=O)OCC(=O)/C(C#N)=C(\C)N)c(C)c2c1	none
Oc1ccc2ccccc2c1CN1CCN(C/C=C/c2ccccc2)CC1	MEKK2wt PB1 HTS 140.0, MEKK2 mut-MEK5 25.0 | MEKK2wt confirm inactive | MEKK2mut-MEK5 inactive | MEKK3 confirm inactive
CCCCCc1ccc(OCCOCCn2c[n+](C)c3ccccc32)c(CCCCC)c1	MEKK2wt PB1 HTS 232.0, Rce1 inh active (no result: UBC13 inh) | MEKK2wt confirm inactive | MEKK2mut-MEK5 inactive | MEKK3 confirm inactive
Cc1ccc(-n2c([S-])c(C(=O)Nc3ccc(OC(F)F)cc3)[n+]3ccc(C(=O)NCCO)cc23)cc1C	MEKK2wt PB1 HTS 63[inhibitor] | MEKK2wt confirm inactive | MEKK2mut-MEK5 inactive | MEKK3 confirm inactive
CCc1ccc(NC(=O)CSCc2ccc(C(=O)O)cc2)cc1	none
CCOc1ccccc1N(CC(=O)NC1CCCCC1)S(=O)(=O)c1ccc(C)cc1	none
CC(C)COC(=O)c1nnsc1NC(=O)Nc1ccccc1	MEKK3 PB1 HTS 76[inhibitor] | MEKK2wt confirm inactive | MEKK2mut-MEK5 inactive | MEKK3 confirm inactive
CS(=O)(=O)N1N=C(c2ccc(Cl)cc2)CC1c1cccs1 (stereo unspecified)	none (no result: Rce1 inh)
CCCCCCCC(=O)N1CCN(c2cc3c(cc2F)c(=O)c(C(=O)O)cn3CC)CC1	none
Cc1ccccc1-n1c(O)c(/C=N/N2CCCCC2c2cccnc2)c(=O)[nH]c1=O (stereo unspecified)	MEKK3 PB1 HTS 173.0 (no result: Rce1 inh) | MEKK2wt confirm inactive | MEKK2mut-MEK5 inactive | MEKK3 confirm inactive
CCOC(=O)N1CCN(c2nc3ccc(C(=O)c4ccccc4)cc3n3cnnc23)CC1	none
CCNC(=O)N1CCCC(C(=O)c2ccc(C(F)(F)F)cc2)C1 (stereo unspecified)	none
O=C(O)c1ccc(Cn2cc(C(F)(F)F)ccc2=O)cc1	MEKK3 PB1 HTS 37[inhibitor] | MEKK2wt confirm inactive | MEKK2mut-MEK5 inactive | MEKK3 confirm inactive
CC(C)(C)OC(=O)NN1CC(=O)N2Cc3ccccc3C[C@@H]2C1=O	none
CN(C)C(=O)COC(=O)c1cccc(CN2C(=O)c3ccccc3C2=O)c1	MEKK3 PB1 HTS 71[inhibitor] | MEKK2wt confirm inactive | MEKK2mut-MEK5 inactive | MEKK3 confirm inactive
Cn1c(N/N=C\c2cccc(O)c2)cc(=O)n(C)c1=O	MEKK3 PB1 HTS 146 | MEKK2wt confirm inactive | MEKK2mut-MEK5 inactive | MEKK3 confirm inactive
Cn1c(=O)oc2cc(S(=O)(=O)NCc3ccccc3)ccc21	none
COc1ccc(S(=O)(=O)N2CCC(CN3C(=O)c4cccc5cccc(c45)C3=O)CC2)cc1	none
CC1(C)CC[C@]2(C(=O)O)CC[C@]3(C)C(=CCC4[C@@]5(C)CC[C@H](O)C(C)(C)C5CC[C@]43C)C2C1 (stereo partly specified)	none (no result: UBC13 inh)
COc1ccc2cc3c(N)nn(C(=O)c4ccccc4[N+](=O)[O-])c3nc2c1	MEKK3 PB1 HTS 72[inhibitor] | MEKK2wt confirm inactive | MEKK2mut-MEK5 inactive | MEKK3 confirm inactive
Cn1ncc(Cl)c(Oc2ccccc2)c1=O	none
COc1cc(C(=O)NC(=S)Nc2ccc([N+](=O)[O-])cc2)cc(OC)c1OC	MEKK3 PB1 HTS 141 | MEKK2wt confirm inactive | MEKK2mut-MEK5 inactive | MEKK3 confirm inactive
Cc1ccc(CCN2CC(C(=O)NCCCN3CCCCCC3)CC2=O)cc1 (stereo unspecified)	MEKK2wt PB1 HTS 138 | MEKK2wt confirm inactive | MEKK2mut-MEK5 inactive | MEKK3 confirm inactive
CCN(CC)CCNC(=O)c1ccc2c(=O)n(CCc3ccccc3)c(=O)[nH]c2c1	MEKK2wt PB1 HTS 135, MEKK3 PB1 HTS 125 | MEKK2wt confirm inactive | MEKK2mut-MEK5 inactive | MEKK3 confirm inactive
CCOC(=O)c1sc2c(c1C)c(=O)n(CCO)c(=O)n2Cc1ccccc1	none
O=C(/C=C/c1ccc2c(c1)OCO2)c1cccnc1	none
O=C(Nc1cc(Cl)cc(Cl)c1)c1cccc(OC(F)F)c1	MEKK2wt PB1 HTS 172.0 | MEKK2wt confirm inactive | MEKK2mut-MEK5 inactive | MEKK3 confirm inactive

Bioassay records from PubChem.
